pPAFAH inh = pPAFAH enzyme inhibitors, primary screen, biochemical, fluorescence polarization, human. Platelet-activating factor acetylhydrolase (Homo sapiens), Q13093. recombinant pPAFAH, FP-rhodamine probe fluorescence polarization. inhibition, % at 3.39 µM. actives 1.5% (n = 330,000);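 active means inhibition above the mean inhibition across the screen plus 3 SD, cut at about 25% in these data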;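 further: inhibitors block binding of the rhodamine activity-based probe so polarization drops; 0% = enzyme with DMSO and 100% = wells lacking pPAFAH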
PAFAH2 inh = PAFAH2 enzyme inhibitors, primary screen, biochemical, fluorescence polarization, human; Platelet-activating factor acetylhydrolase 2, cytoplasmic (Homo sapiens), Q99487; recombinant PAFAH2, FP-rhodamine activity probe; inhibition, % at 3.39 µM; actives 0.99% (n = 340,000); AID 492956, 2010;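 active means inhibition above the mean over all tested compounds plus 3 SD, cut at about 30% in these data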;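 further: inhibitors block probe labeling of enzyme so polarization drops; 0% = enzyme with DMSO and 100% = wells lacking PAFAH2 protein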
PAFAH1B2 inh = PAFAH1B2 enzyme inhibitors, primary screen, biochemical, fluorescence polarization, human. Platelet-activating factor acetylhydrolase IB subunit alpha2 (Homo sapiens), P68402. actives 1.2% (n = 340,000). inhibition, % at 3.39 µM. AID 492953, 2010. recombinant PAFAH1B2, FP-rhodamine activity probe;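 active means inhibition above the mean of all tested compounds plus 3 SD, cut at about 24% in these data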;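 further: 0% = enzyme with DMSO and 100% = wells lacking PAFAH1B2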
Target sequence (P68402 whole entry, looked up): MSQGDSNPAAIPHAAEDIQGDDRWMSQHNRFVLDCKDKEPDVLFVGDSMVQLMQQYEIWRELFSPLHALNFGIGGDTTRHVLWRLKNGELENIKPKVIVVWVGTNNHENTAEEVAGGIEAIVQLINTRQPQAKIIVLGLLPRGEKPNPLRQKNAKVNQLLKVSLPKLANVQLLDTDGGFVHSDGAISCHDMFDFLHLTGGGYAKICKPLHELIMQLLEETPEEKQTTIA
PAFAH1B3 inh = PAFAH1B3 enzyme inhibitors, primary screen, biochemical, fluorescence polarization, human | AID 492972, 2010 | Platelet-activating factor acetylhydrolase IB subunit alpha1 (Homo sapiens), Q15102 | actives 0.28% (n = 340,000) | recombinant PAFAH1B3, FP-rhodamine probe | inhibition, % at 3.39 µM;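 active means inhibition above the screen-wide average of all tested compounds plus 3 SD, cut at about 25% in these data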;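 further: 0% = enzyme with DMSO only and 100% = wells lacking PAFAH1B3 protein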
Target sequence (Q15102 whole entry, looked up): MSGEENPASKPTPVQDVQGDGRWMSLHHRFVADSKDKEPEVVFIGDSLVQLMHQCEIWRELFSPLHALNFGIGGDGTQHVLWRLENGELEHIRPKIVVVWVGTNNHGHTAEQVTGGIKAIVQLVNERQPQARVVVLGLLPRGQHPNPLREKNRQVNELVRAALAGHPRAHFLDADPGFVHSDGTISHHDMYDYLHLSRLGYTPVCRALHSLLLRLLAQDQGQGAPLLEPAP
Fam108B inh = mouse Fam108B serine hydrolase inhibitors, primary screen, counter-screen for RBBP9 inhibitor project, biochemical, fluorescence polarization | inhibition, % at 9.51 µM | actives 0.33% (n = 300,000) | recombinant Fam108B, FP-Rh probe fluorescence polarization;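 active means inhibition above the screen mean inhibition plus 3 SD, computed separately per campaign, cut at about 18% in these data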;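 further: inhibitors lower polarization as less probe binds the enzyme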
PME-1 primary = PME-1 inhibitors via competitive probe labeling, primary screen, biochemical, fluorescence polarization, FP-Rh probe, HTS. Protein phosphatase methylesterase 1 (Homo sapiens), Q9Y570. recombinant PME-1. inhibition, % at 5.9 µM. actives 0.53% (n = 320,000);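 active means inhibition above the campaign mean of all compounds plus 3 SD, cut at about 26% in these data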;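 further: competitive labeling of PME-1 active site by serine hydrolase directed probe; 0% = PME-1 with DMSO and 100% = wells lacking PME-1 enzyme; inhibitors block probe labeling so polarization falls and inhibition rises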
* marks the source's active call; other numbers are inactive results; . = no result given. Compounds with a hit are over-represented: about 2.8% of the library has one in this group of screens.

SMILES	pPAFAH inh	PAFAH2 inh	PAFAH1B2 inh	PAFAH1B3 inh	Fam108B inh	PME-1 primary
O=S(Cc1ccc(Cl)cc1)c1ccccc1 (centres undefined)	.	-4	5	4	.	.
Cc1ccc(C(C)C)c2c1C(c1ccc3c(c1)OCO3)CC(=O)O2 (centres undefined)	7	0	9	7	.	.
O=C(c1ccc(COc2c(F)c(F)cc(F)c2F)o1)N1CCN(c2ccc(Cl)cc2)CC1	-1	12	0	6	7	8
CCOc1ccc(OCCC(=O)OCC(=O)Nc2ccc(Cl)cn2)cc1	25*	1	2	2	-5	-1
FC(F)(F)c1cccc(NC(=S)NNC(=S)Nc2cccc(C(F)(F)F)c2)c1	14	.	.	.	13	33*
CN(C(=O)COC(=O)c1ccc2c(c1)OCO2)C1CCS(=O)(=O)C1 (centres undefined)	4	5	-5	4	-2	-1
O=C(Nc1cccc(-n2cnnn2)c1)C1CCCN(Cc2cccc(C(F)(F)F)c2)C1 (centres undefined)	.	-2	1	14	.	.
CCCCC(O)(c1ccc(OC)cc1)C(CN1CCOCC1)c1ccccc1 (centres undefined)	-3	-4	24*	9	3	6
Cc1cc(OCC#N)nc(N)n1	1	5	2	-7	-3	3
CC1(C)C=Cc2c(c3c(c4c(=O)c(-c5ccc(O)cc5)coc24)OC(C)(C)CC3)O1	26*	8	0	11	0	-4
O=C(O)c1ccccc1C(=O)c1ccc(Oc2ccccc2)cc1	-2	11	3	7	1	-3
O=C(CN1CCCc2ccccc21)Nc1cc(S(=O)(=O)N2CCCC2)ccc1Cl	0	0	-3	4	.	73*
CCOC(=O)CSc1ncc(-c2ccc([N+](=O)[O-])cc2)[nH]1	31*	-2	0	2	1	8
O=C(c1ccc(-c2cccc(C(F)(F)F)c2)o1)N1CCN(c2ccccc2O)CC1	17	-3	3	9	4	10
COc1ccc2c(c1)c(CC(=O)OCC(N)=O)c(C)n2C(=O)c1ccc(Cl)cc1	25*	-10	2	5	-3	-2
Cc1ccc(S(=O)(=O)N2CCN(C(=O)N(c3ccccc3)c3ccccc3)CC2)cc1	4	12	26*	3	-4	5
CC1(C)CC(NC(=O)c2ccc(-c3ccc([N+](=O)[O-])cc3)o2)CC(C)(C)N1	0	3	1	-1	3	6
O=C(O)CCCN1C(=O)C2C3CC(C2C1=O)C1C(c2ccccc2)c2sc(=O)[nH]c2SC31 (centres undefined)	4	-3	81*	2	1	2
O=C(COC(=O)c1ccc(Cl)c(S(=O)(=O)N2CCCCC2)c1)NCCc1ccccc1	.	9	6	13	.	.
O=C(CNc1cccc(F)c1)Nc1cccc(S(=O)(=O)N2CCCCC2)c1	.	1	3	0	.	.
CCOC(=O)/C=C/C(=O)OCC(=O)Nc1ccc(Cl)cn1	2	-2	-6	-1	-3	-6
C[C@@H](C(=O)OCC(=O)c1ccc(F)c(F)c1)N1C(=O)C2CCCCC2C1=O (some centres undefined)	28*	20	3	3	.	.
CN(c1ccccc1)S(=O)(=O)c1ccc(C(=O)NNC(=O)c2ccccc2F)cc1	4	-1	3	1	.	-1
Cn1c(CCNC(=O)c2ccco2)nc2cc(NS(=O)(=O)c3ccc(Cl)cc3)ccc21	3	5	25*	9	0	-11
CS(=O)(=O)c1nc(-c2ccccc2)cc(C(F)(F)F)n1	25*	-4	-2	3	-2	-3
SMILES	pPAFAH inh	PAFAH2 inh	PAFAH1B2 inh	PAFAH1B3 inh	Fam108B inh	PME-1 primary
COc1ccc(/C=N/NC(=O)c2ccc3c(c2)NC(=O)C(C)(C)O3)cc1OC	9	-4	1	3	2	-1
O=C(CN(C(=O)c1csnn1)c1cccc2c1CCCC2)NCc1ccccc1	7	-4	5	4	-2	0
CCOc1ccc(OCCC(=O)OCC(=O)NNC(=O)c2ccccc2)cc1	28*	7	0	0	-4	3
O=C(O)COc1ccccc1-c1nc(-c2ccccc2)c(-c2ccccc2)[nH]1	15	18	36*	6	2	1
CC1=C(C(=O)OC2CCCCCCC2)C(c2ccc(O)cc2)NC(=O)N1 (centres undefined)	1	6	25*	6	3	1
COc1ccc(CNC(=O)CSc2nc3ccc(C)cc3[nH]2)cc1	10	-8	29*	-3	-1	2
COc1ccc(NC(=O)COC(=O)Cc2ccc(Br)cc2)cc1	29*	-1	4	17	-1	-3
COc1ccc(OC)c(/C=C2\SC(=S)N(NS(=O)(=O)c3ccc(C)cc3)C2=O)c1	26*	14	-1	9	8	-2
CCN(c1ccc(OC)cc1)S(=O)(=O)c1nnc(NC(=O)c2ccccc2Cl)s1	6	-10	14	-4	-2	-7
CN1C(=O)C(C)(C)c2cc(S(=O)(=O)NCc3ccc(C(=O)NCc4ccco4)cc3)ccc21	-3	2	1	-1	4	7
O=C(c1ccccc1F)N1CCN(Cc2cccc(Cl)c2)CC1	29*	6	4	3	-2	1
CN(CCc1ccccc1)C(=O)c1ccc(NC(=O)Cc2ccc(NC(=O)C3CCN(C(=O)CCc4ccccc4)CC3)cc2)cc1	.	-6	-2	-2	.	.
Cn1c2ccccc2c2cc(/C=N/NC(=O)c3ccc(O)cc3O)ccc21	31*	-22	23	33*	15	47*
CN(C)c1ccc(C(=O)N2CCCC(CCC(=O)N3CCN(c4ccccn4)CC3)C2)cc1 (centres undefined)	26*	2	4	5	-2	1
O=C(COC(=O)COc1ccccc1)NCCc1ccccc1	11	2	5	-1	-3	0
Nc1ccc2c(S(=O)(=O)O)cccc2c1S(=O)(=O)O	.	-2	4	9	.	.
CCNC(=S)NNC(=O)c1cc(-c2ccc(OC)cc2)nc2ccccc12	16	3	28*	9	4	0
CCN(CC)c1ccc(C(=O)OCC(=O)NC(C)(C)C)cc1	34*	81*	7	4	-5	0
Nc1cc(Cl)cc2c1-c1ccc(Cl)cc1C2	.	3	6	-1	.	.
O=C(CN1C(=O)C(=O)c2ccccc21)NCCc1ccccc1	12	1	-1	5	5	-3

Screens from PubChem.
